D3 ag = D3 dopamine receptor (human) agonism; max activation, %; 410,000 tested, 0.58% active; P35462; D3R DiscoveRx beta-arrestin cells, luminescence, 90 min; in the data active means max activation above about 30%; further: 0% is about no effect
Target sequence (P35462 whole entry, looked up): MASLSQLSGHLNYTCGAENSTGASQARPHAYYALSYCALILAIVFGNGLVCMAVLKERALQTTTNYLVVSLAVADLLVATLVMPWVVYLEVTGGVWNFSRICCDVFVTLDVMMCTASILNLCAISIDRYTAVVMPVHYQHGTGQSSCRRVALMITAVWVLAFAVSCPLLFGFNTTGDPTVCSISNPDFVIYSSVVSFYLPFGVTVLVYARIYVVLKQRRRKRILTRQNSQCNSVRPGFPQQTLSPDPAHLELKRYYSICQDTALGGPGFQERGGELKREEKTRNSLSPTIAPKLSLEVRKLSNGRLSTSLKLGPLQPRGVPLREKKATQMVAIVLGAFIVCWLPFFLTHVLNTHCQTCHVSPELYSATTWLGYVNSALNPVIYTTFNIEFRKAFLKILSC
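Agonist mode: compounds and dopamine controls were applied to plated cells for 90 min at 37 degrees C after an overnight attachment at 1500 cells/well. Luminescent read-out followed 30 - 60 minutes at room temperature with DiscoveRx detection reagent.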
D3 antag = antagonists of human D3 dopamine receptor. max response, negative = inhibition, %. D3R cells, DiscoveRx beta-arrestin luminescence, antagonist mode; active compounds read low. P35462. AID 652054. 360,000 tested, 2.5% active; in the data active means max response below about -50%; inconclusive means no clear call, values can overlap the other calls; further: on the % scale 0 is the no-effect control and ±100 the full control effect
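Cells plated overnight at 1500 cells/well, then exposed to library compounds with dopamine controls for 90 minutes at 37 degrees C. DiscoveRx reagent added for 30–60 minutes at room temperature; luminescence read, quantitative HTS format.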
D1 PAM = potentiators of human D1 dopamine receptor; AID 504651; HEK293 TREx D1 cells, calcium flux, dopamine EC20 potentiation; potentiation, % at 10 µM; 360,000 tested, 0.036% active; in the data active means potentiation above about 30%; further: 0% is about no effect
D1 ag = activates the human D1 dopamine receptor | P21728 | HEK293 T-REx D1 cells, calcium flux, agonist mode | activation, % at 2 µM | 360,000 tested, 1% active | AID 504660; in the data active means activation above about 30%; further: 0% is about no effect
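Inducible HEK293 T-REx D1 cells, force-coupled to calcium signalling, were plated at 4000 cells/well with tetracycline and held overnight at 30 C. After no-wash calcium dye loading, compound-evoked calcium rise over 180 s flagged agonists.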
D1 antag = human D1 dopamine receptor antagonism; P21728; HEK293 TREx D1 cells, calcium flux, dopamine EC80; active compounds read low; activity change, negative = inhibition, % at 10 µM; 360,000 tested, 3.2% active; AID 504652; in the data active means activity change below about -30%; further: on the % scale 0 is the no-effect control and ±100 the full control effect
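HEK293 T-REx cells expressing inducible, force-coupled D1 receptor; no-wash Ca dye, 30–90 min RT. Cmpd → 180 s read at 1 Hz → EC80 DA → 180 s read.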
Starred values were filed as active, the others as inactive; ? = inconclusive; . = no result given. Sampled rows, rich in hits. Any-hit rate of the full collection: about 6%.

SMILES	D3 ag	D3 antag	D1 PAM	D1 ag	D1 antag
CN(Cc1ccccc1)C(c1ccnc2ccccc12)c1nnnn1-c1ccc2c(c1)OCCO2 (stereo unspecified)	50*	-11	.	.	.
Cc1cc(N2CCCC2)ccc1/C=C1/C(=O)N(C)C(=S)N1C	3	-8	-4	36*	4
COc1ccccc1NC(=O)c1cc(S(=O)(=O)NCc2ccccc2)ccc1F	-2	9	-5	3	-1
CCOc1cc(NC(=O)C2CCCCC2)c(OCC)cc1NC(=O)c1ccccn1	49*	17	-5	-1	0
CSc1ncc(C(=O)Nc2cccc(C)c2C)c(C)n1	-7	2	-3	0	-47*
COc1ccccc1CNC(=O)CCCn1nc(C)c2c(C)n(-c3ccccc3)nc2c1=O	4	17	-5	0	-21
O=C(Nc1ccc(SC(F)F)cc1)c1cc(-c2ccc3c(c2)OCCO3)on1	6	.	-1	2	-3
CC(=O)N1CCSc2ccc(S(=O)(=O)NCc3ccc(F)cc3)cc21	-3	15	-4	7	-30*
O=S1(=O)CC(N2CCN(CCO)CC2)CN1Cc1ccc(F)cc1 (stereo unspecified)	0	0	.	.	.
CCc1ccc(-n2c(=O)c3sc4ccccc4c3n(CC(=O)NC3CCCCC3)c2=O)cc1	-4	.	2	0	-24
Fc1cccc(CSc2ncnc3c2oc2ccccc23)c1	-9	-6	-5	2	-93*
COc1cc(NC(=O)Nc2cccc([N+](=O)[O-])c2)cc(OC)c1	-1	1	-8	13	.
CCOc1ccc(CCNC(=O)c2ccc(CSCc3ccccc3C)o2)cc1OCC	5	.	-3	36*	-22
N#C/C(=C\c1coc2ccc(O)cc2c1=O)C(=O)Nc1nc2ccccc2s1	6	-1	2	227*	-52*
O=C(CCN1C(=O)C2C3C=CC(C3)C2C1=O)N1CCN(c2ccccc2Cl)CC1 (stereo unspecified)	-9	-80*	-6	5	15
COc1ccc(C2C(=O)N(C3CCCCCC3)CC(=O)N2CCC2=CCCCC2)cc1 (stereo unspecified)	-26	.	-2	-1	-6
CCOC(=O)N1CCN(C(=O)c2ccc3c(=O)n(-c4ccc(OC)cc4)c(=S)[nH]c3c2)CC1	-2	-2	1	1	0
CC(C(=O)Nc1cccnc1)c1ccc([N+](=O)[O-])cc1 (stereo unspecified)	-1	-15	5	25	6
CCNC(=O)C1CCCN(Cc2cc(C(F)(F)F)ccc2Cl)CC1 (stereo unspecified)	-20	-76*	.	.	.
O=[N+]([O-])c1ccc(Oc2ccc(N=C=S)cc2)cc1	3	.	.	.	.
COc1cccc(NC(=O)c2ccco2)c1	-2	-24	10	1	0
C/C(=C\C(=O)c1ccccc1)Nc1ccc2c(c1)OCO2	-1	-9	-8	1	5
Cc1cc(-c2csc(NC(=O)C3=COCCO3)n2)c(C)n1C	6	14	-4	0	-12
COC(=O)/C=C/C(=O)Nc1cccc(C(F)(F)F)c1	1	-14	-3	2	-8
O=C1C(Cl)=C(N2CCOCC2)C(=O)N1c1cccc(C(F)(F)F)c1	-19	8	-6	4	-34*
SMILES	D3 ag	D3 antag	D1 PAM	D1 ag	D1 antag
CN(C)c1ccc2nc3c(=O)[nH]c(=O)nc-3n(CC(O)C(O)C(O)CO)c2c1 (stereo unspecified)	-16	?	-2	46*	3
COc1ccccc1N(C(C)=O)C1=C(Cl)C(=O)c2ccccc2C1=O	-14	-137*	.	.	.
Cc1cc(N2CCN(C)CC2)nc(-c2ccccc2O)n1	-10	-28	4	1	-9
COc1ccc(CNC(=O)CSc2ncc3c(n2)-c2cc(Cl)ccc2N(Cc2ccccc2)S3(=O)=O)cc1	7	.	-8	6	-43*
COC(=O)c1ccc(/C=N/NS(=O)(=O)c2cc(C)ccc2C)cc1	-49	-82*	-10	2	6
CN(C)c1nnnn1-c1ccc(OC(F)(F)F)cc1	-11	-10	5	0	0
Cc1cc(C2=NNC(=Nc3ccccc3)SC2)c(C)n1C	4	2	-4	1	-32*
Cc1ccc(S(=O)(=O)CCC(=O)NC2CCCCC2)cc1	-1	-2	-4	2	0
CCOC(=O)C1=NOC2(C1)C(=O)Nc1ccc(OC(F)(F)F)cc12 (stereo unspecified)	-2	-87*	.	.	.
CC(CCc1ccccc1)NC(=O)CSc1n[nH]c(-c2ccccc2)n1 (stereo unspecified)	7	.	-3	4	-13
Cc1cc(C)cc(Cn2ncc(Cl)c(Cl)c2=O)c1	-9	-59*	-3	0	8
COc1ccc(-n2c(-c3ccco3)nc3c(cnn3-c3ccccc3Cl)c2=O)cc1	-9	.	-3	11	9
O=C(Nc1cccc(S(=O)(=O)N2CCOCC2)c1)C1CCN(S(=O)(=O)c2ccccc2)CC1	1	-2	-3	4	-3
O=C(Cc1ccccc1)Nn1c(O)c(/C=C2\C=Nc3ccccc32)sc1=S	5	16	5	99*	17
Cc1cc(C)c(CN2CCN(C(=O)Cn3cnc4c(NCc5ccccc5)ncnc43)CC2)c(C)c1	31*	11	.	.	.
CCO[C@@H]1OC(C(=O)NCc2ccccc2)=C[C@H](c2cn(C(C)=O)c3ccccc23)[C@H]1CCCO	67*	8	-2	-1	6
COc1ccc(NC(=O)CSc2nccn2Cc2ccccc2)c(OC)c1	2	12	-7	9	-36*
C/C(=N\NC(=O)COc1ccccc1-c1ccccc1)c1cccnc1	6	1	3	1	9
CCOC(=O)c1[nH]c2ccc(OC)cc2c1NC(=O)CCN1CCSCC1	0	-7	-1	2	-2
COc1ccc(NC(=O)Cn2ncc3c4ccccc4n(Cc4ccccc4)c3c2=O)cc1OC	2	.	-1	-1	-4
O=C(NCCc1ccccc1)C1CCN(S(=O)(=O)c2cccc3nsnc23)CC1	1	-20	-3	1	1
COc1ccccc1Oc1ccc(N2CC(C(=O)OCC(=O)c3ccccc3)CC2=O)cc1 (stereo unspecified)	2	-3	-13	5	-30*
COc1ccc(Nc2nc(N3CCCCC3)c3ccccc3n2)cc1	3	?	-16	8	-49*
N=c1n(CCN2CCCCC2)c2ccccc2n1CC(O)c1ccc(Cl)c(Cl)c1 (stereo unspecified)	-19	?	-3	65*	15
CC(=O)N1CCN(c2ccc(NC(=O)COc3ccc(Cl)cc3Cl)cc2)CC1	0	-21	-7	10	-3
